Rows were chosen to be rich in hits. Some 1.7% of all compounds tested hit in one or more screens of this group.
TrxR1 substrate: substrates of rat thioredoxin reductase 1. Potency, µM (top dose mostly 114 µM), inactives show top-dose activity change, negative = substrate turnover. AID 588456. purified TrxR1 substrate turnover, NADPH consumption readout. O89049. 0.01% of 390,000 active; also: % is scaled to controls: 0 for no effect and ±100 for the full control effect; nearly all actives have a fitted effect of over 50% in size
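Rat TrxR1, dispensed at 90 nM, was prereduced with 400 uM NADPH (final) for 5 min at ~22 deg C, then incubated with compound 15 min before 400 uM selenite. A first-read NADPH fluorescence drop versus no-compound background flagged substrates.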
TrxR1 inh: blocks rat thioredoxin reductase 1 | recombinant rTrxR1, NADPH fluorescence consumption, selenite substrate | Potency, µM (series often up to 114 µM), inactives show at the highest dose activity change, negative = inhibition, hits mostly inhibitors | 1% of 390,000 active; also: % is scaled to controls: 0 for no effect and ±100 for the full control effect; nearly all actives have a fitted effect of over 65% in size
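Rat TrxR1 (90 nM in the dispensed reagent) was pre-reduced with 400 uM NADPH for 5 min at room temperature, then incubated with compound for 15 min. After 400 uM selenite was added, NADPH fluorescence (Ex 340/Em 450 nm) was followed for 8 min.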
Anesthetic bind: binds horse apoferritin like a general anesthetic. AID 485281. apoferritin/1-aminoanthracene competitive binding, fluorescence. Potency, µM (highest dose often 77.5 µM), without a hit: at the highest dose activity change, negative = displacement, hits mostly inhibitors. 0.074% of 350,000 active; also: % is scaled to controls: 0 for no effect and ±100 for the full control effect; nearly all actives have a fitted effect of over 20% in size
Target sequence (P02791 2-175 limits assumed): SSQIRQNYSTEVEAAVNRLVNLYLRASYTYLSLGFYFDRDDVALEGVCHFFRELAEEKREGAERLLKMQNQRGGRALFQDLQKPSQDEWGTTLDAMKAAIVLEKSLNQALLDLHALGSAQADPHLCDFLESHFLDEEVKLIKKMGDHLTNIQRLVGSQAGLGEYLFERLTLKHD
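Horse-spleen apoferritin (10 uM) was mixed with 50% saturated 1-aminoanthracene in PBS, exposed to compounds for 10 min at room temperature, and read for fluorescence (ex 380 nm, em 535 nm). Competitive displacement was fitted with a four-parameter Hill equation.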
12-LOX inh: blocks human arachidonate 12S-lipoxygenase; Potency, µM (top dose mostly 108 µM), inactives show at the highest dose activity change, negative = inhibition, usual class: inhibitors; 1.1% of 580,000 active; P18054; purified 12hLO, xylenol orange hydroperoxide absorbance; also: % is scaled to controls: 0 for no effect and ±100 for the full control effect
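Purified human 12hLO (150 nM final) in 25 mM Hepes, 0.01% Triton X-100, pH 7.0 was preincubated 15 min at room temperature with compound. Then 40 uM arachidonic acid was added, 30 min. Hydroperoxide was read by Fe-XO absorbance ratio 573/405 nm.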
Glioma ERSR ind: ER stress response induction in glioma | Potency, µM, inactives show at the top dose activation, most hits filed as activators | AID 602332 | U87-MG GRP78 promoter luciferase reporter, 16 h | 0.02% of 420,000 active; also: series mostly up to about 76 µM; % of control where 0% means no effect; nearly all actives have a fitted effect of over 35% in size
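Stably transfected U87-MG human glioma cells carrying a GRP78-based luminescent sensor were seeded at 1000 cells/well, pin-dosed with compounds and incubated 16 h. Luciferase reagent was then added, and end-point luminescence was read after 10 min at room temperature.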
mIDH1 inhibitor: blocks human mutant IDH1 R132H enzyme | IDH1-R132H enzyme, NADPH consumption, diaphorase/resazurin fluorescence | Potency, µM (doses to about 76.6 µM), for inactives: at the highest dose activity change, negative = inhibition, actives largely listed as inhibitors | O75874 | 0.093% of 390,000 active | AID 602179; also: % is scaled to controls: 0 for no effect and ±100 for the full control effect; nearly all actives have a fitted effect of over 65% in size
Target sequence (O75874 whole entry R132H, stated change not applied): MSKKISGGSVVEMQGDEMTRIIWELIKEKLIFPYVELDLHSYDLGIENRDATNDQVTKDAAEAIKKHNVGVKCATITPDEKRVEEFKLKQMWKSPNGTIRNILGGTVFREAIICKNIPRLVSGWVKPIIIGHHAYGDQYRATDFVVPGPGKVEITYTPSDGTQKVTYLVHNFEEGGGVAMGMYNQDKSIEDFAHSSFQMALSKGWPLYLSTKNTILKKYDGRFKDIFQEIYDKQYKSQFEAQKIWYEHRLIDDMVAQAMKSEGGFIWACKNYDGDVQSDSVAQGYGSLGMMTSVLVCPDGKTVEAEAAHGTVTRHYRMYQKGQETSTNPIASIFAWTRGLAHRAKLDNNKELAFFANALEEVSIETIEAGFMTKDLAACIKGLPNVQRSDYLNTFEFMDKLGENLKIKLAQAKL
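IDH1-R132H (0.5 ug/mL dispensed) in pH 7.5 Tris buffer was preincubated 30 min with compound, then given a substrate mix of 0.016 mM NADPH and 2 mM alpha-KG for 80 min at room temperature; remaining NADPH was read by diaphorase/resazurin fluorescence.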
* hit, by the source's call; ? = inconclusive; · = not tested or not shown; ! = repeats disagree; [ ] = another dose, or the depositor's remark. Calls follow the shape of the dose curve; as a rule, active = well fitted curve in the direction sought with a large enough effect; inconclusive = small, poorly fitted or top-dose-only effect, or another doubt; inactive = no such curve, though single readings can be large; an effect the other way counts as inactive or inconclusive. Potency is read from the fitted curve at half-maximal effect.

SMILES	TrxR1 substrate	TrxR1 inh	Anesthetic bind	12-LOX inh	Glioma ERSR ind	mIDH1 inhibitor
CS(=O)(=O)N1CCN(c2ccc([N+](=O)[O-])cc2F)CC1	-1%[57.1 µM]	4%[57.1 µM]	-9%	-6%	0%	-6%
O=C(NCc1nnc2ccc(-c3ccc(Cl)cc3)nn12)c1cccc2[nH]ccc12	·	·	·	18%	·	·
CCN(CC)c1nc2ccccc2nc1C(C#N)S(=O)(=O)c1ccc(C)cc1 (centres undefined)	·	·	·	14µM*	·	·
Cc1cccc(-c2nnc(SCC(=O)Nc3ccc(F)c(F)c3)n2Cc2ccco2)c1	·	·	·	14%	·	·
Cc1cccc(OCCCn2ccnc2)c1	4%[57.1 µM]	12%[57.1 µM]	8%	-12%	1%	0%
Cc1ccc2sc(N(CCCN(C)C)C(=O)CCS(=O)(=O)c3ccccc3)nc2c1C	3%	18µM*	-15%	-13%	-16%	8%
Cc1noc(C)c1[S+](=O)([O-])N1CCC(N2CCNC2=O)CC1	·	·	·	7%[6.33 µM]	·	·
C=CCc1cccc(CNc2nc3ccccc3n2C)c1O	-12%	-4%	-16%	32µM*	7%	1%
CSc1ccccc1NC(=O)C(C)OC(=O)C1CCCC1 (centres undefined)	·	·	·	33%	·	·
CCSC1=NC(C)(C)C=C(/C=C/c2ccc(Cl)cc2Cl)N1	8%	?	?	40µM*	?	5%
CCc1ccc(OCC(=O)c2c(O)c3ccccc3oc2=O)cc1	-11%	-29%	-9%	?	2%	-2%
S=C(NC(=NC=C(Cl)Cl)c1ccc(Cl)cc1)Nc1ccc(Cl)cc1	·	·	·	20µM*	·	·
O=C(O)/C=C/c1cccc2c1OCCO2	-2%	8%	-4%	0%	-2%	-2%
CCN(CC)c1ccc(SS(=O)(=O)O)cc1	-9%[57.1 µM]	12%[57.1 µM]	-11%	25µM*!	-6%	3%
COCc1ncc(C)n1C1CCCN(C(=O)c2ccn(C)n2)C1 (centres undefined)	·	·	·	27%	·	·
O=S(=O)(Nc1ccc(O)c(Sc2nc3ccccc3s2)c1)c1cc(Cl)ccc1Cl	-2%	1%	-5%	10µM*	-4%	-11%
CCc1nnc(SCC(=O)Nc2ccc(Cl)cc2F)c2cc3occc3n12	-17%	-11%	-4%	-22%	-5%	0%
S=c1[nH]nc(-c2cc3c(s2)-c2ccccc2CC3)o1	307%[57.1 µM]	-7%[57.1 µM]	793%	40µM*	7%	-2%
Brc1ccc2c(c1)C(c1ccc(N3CCOCC3)cc1)=NNC(c1cccs1)=N2	-12%	-10%	-5%	-19%	32µM*	1%
Fc1cccc(Cc2c(-c3ccco3)nc3ccc(Cl)cn23)c1	·	·	·	·	-11%	·
CCCOC(=O)c1ccc(Nc2nc3ccccc3nc2NS(=O)(=O)c2ccc(F)cc2)cc1	·	·	·	-59%	·	·
CCNC(=O)[C@@H]1C[C@H](NC(=O)c2ccc(CO)o2)CN1Cc1nccs1	·	·	·	8%	·	·
Cc1ccc(S(=O)(=O)/C=C/C#N)cc1	21%[57.1 µM]	0.95µM*	7%	?	?	·
COC(=O)C1=C(C)N(Cc2ccccc2)C(=S)N[C@H]1c1ccccc1	1%	-1%	-13%	?	-5%	3%[38.3 µM]
CCOC(=O)c1c(C)n(CC)c2ccc(OC(=O)c3ccccc3)cc12	·	·	·	-5%	·	·
SMILES	TrxR1 substrate	TrxR1 inh	Anesthetic bind	12-LOX inh	Glioma ERSR ind	mIDH1 inhibitor
CCOc1ccc(S(=O)(=O)N(C(=O)c2ccco2)c2cc3sc(=O)oc3c3ccccc23)cc1	-8%	-7%	?	32µM*	-2%	3%
CCn1cc(C(=O)NCc2ccc(C)o2)c2cc(OC)c(OC)cc2c1=O	-1%	22µM*	-10%	0%	-1%	6%
O=Cc1cccc2c1OCCO2	·	·	·	7.1µM*	·	·
O=C(NC(=S)Nc1ccc(S(=O)(=O)Nc2nccs2)cc1)c1ccccc1	-14%	40µM*	0%	?	-4%	-3%
Fc1ccc(NC(=S)NCCC(c2ccccc2)c2ccccc2)cc1Cl	·	·	·	25µM*	·	·
c1coc(C2=Nc3cccc4cccc(c34)N2)c1	-7%	35µM*	-20%	?	0%	0%
c1ccc2sc(SSc3nc4ccccc4s3)nc2c1	·	·	·	5µM*	2%	·
O=C(c1cccc(Cl)c1)N1CCC(c2nn(-c3ccc(Cl)cc3)c(=O)[nH]2)CC1	·	·	·	14µM*	·	·
CCN(CCO)C1CC(=O)N(c2ccccc2C)C1=O (centres undefined)	0%	50µM*	0%	·	-5%	0%
S=C(N/N=C1\CCc2ccccc21)NC1CCCCC1	-5%	-9%	-15%	45µM*	1%	-4%
O=C(COC(=O)/C=C/c1ccco1)Nc1ncc(Cl)cc1Cl	-5%	50µM*	-9%	?	0%	-5%
O=C(NCc1ccco1)c1cc2c(s1)CSC2	13%	7.9µM*	-18%	·	-3%	3%
COc1cccc(NC(=O)c2cc(-c3ccc(C)o3)nc3ccccc23)c1	9%	?	-10%	303%	1%	0%
Cn1c(=O)c2c(nc(NCCO)n2Cc2cccc(C(F)(F)F)c2)n(C)c1=O	·	·	·	9%	·	·
Cc1cc(C)n(CCO)c(=O)n1	-10%	-12%	-3%	?	-6%	1%
O=C(N[C@@H]1C[C@H]2CC[C@@H]1C2)c1cccc(Cl)c1	·	·	·	-17%	·	·
CC(/C=N/NC(=O)CSc1nc2ccccc2n1C)=C\c1ccco1	-13%	79µM*	?	-26%	6%	3%
Cc1cc(C)c2c(N)c(C(=O)NN3CC(=O)N(c4ccccc4)CC3=O)sc2n1	87%	13%	129%	50µM*	-3%	19%
Cc1ccc(C)c(C(=O)N2CCC(OC3CCN(C)CC3)CC2)c1	·	·	·	34%	·	·
CNc1oc(-c2cc(S(=O)(=O)N(Cc3ccccc3)C(C)C)c(C)o2)nc1C#N	·	·	·	50%	·	·
Cc1cccc(CS(=O)(=O)c2ncc(Cl)c(C(=O)Nc3c(C)cccc3C)n2)c1	10%	?	-17%	6%	-17%	4%
C=CCc1cccc(/C=N/c2ncccc2O)c1O	11%	14µM*	-8%	?	-1%	7%
O=C(Nc1ccccc1)N1CCC(N(C(=O)C2CC2)C2CCOCC2)CC1	·	·	·	3%	·	·

Bioassay records (PubChem)
